From PubChem
A selection: hits, their analogues and other compounds. The true share with any hit is near 22%.
CYP2C19 inh: blocks human cytochrome P450 2C19. P33261. CYP2C19 Supersomes, luciferin-H EGE luminescence, 30 min. 96,000 compounds, 21% hits. inhibition, % at 5 µM. AID 778;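 active = CYP2C19 inhibition above a set limit at 5 µM in the primary screen, cut at about 50% in these data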
CYP2C19 act: cytochrome P450 2C19 (human) activation | recombinant CYP2C19, luciferin-H EGE luminescence; hits give high values; 0 = fully inhibited enzyme, 1 = untreated enzyme | activation factor at 5 µM | 96,000 tested, under 10 active | AID 1025;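 active = activation factor of at least 2 at 5 µM in the primary screen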
CYP2C9 inh: human CYP2C9 inhibition; P11712; CYP2C9 Supersomes, luciferin-H conversion, luminescence; inhibition, % at 5 µM; 96,000 compounds, 20% hits; AID 777;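 active = blocking of liver enzyme CYP2C9 beyond about 50% at 5 µM, limit read from the data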
Target sequence (P11712 whole entry, looked up): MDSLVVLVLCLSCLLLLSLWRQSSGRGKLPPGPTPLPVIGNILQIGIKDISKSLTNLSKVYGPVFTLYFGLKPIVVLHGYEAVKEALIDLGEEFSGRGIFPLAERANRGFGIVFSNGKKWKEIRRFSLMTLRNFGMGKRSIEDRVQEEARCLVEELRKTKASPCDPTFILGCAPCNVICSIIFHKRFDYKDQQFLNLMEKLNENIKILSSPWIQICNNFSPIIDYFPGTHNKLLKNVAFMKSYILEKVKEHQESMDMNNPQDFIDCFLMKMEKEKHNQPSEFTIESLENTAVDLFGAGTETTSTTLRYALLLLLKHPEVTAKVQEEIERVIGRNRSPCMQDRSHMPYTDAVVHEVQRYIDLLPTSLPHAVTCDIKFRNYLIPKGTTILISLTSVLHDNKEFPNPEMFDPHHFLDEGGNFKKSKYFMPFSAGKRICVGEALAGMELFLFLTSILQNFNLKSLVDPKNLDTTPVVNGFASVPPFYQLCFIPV
CYP2C9 activ: CYP2C9 (human) activation; activation factor at 5 µM; recombinant CYP2C9, luciferin-H conversion, luminescence; hits give high values; factor 1 = untreated enzyme, 0 = blocked; AID 1024; 96,000 compounds, 1.4% hits; P11712;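 active = activation factor of 2 or more for CYP2C9 at a 5 µM dose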
Measles CPE: protection of cells from measles virus; Measles virus-infected cells, CPE protection, absorbance; AID 841; 140,000 compounds, 1.5% hits; protection (pct of control), % at 4 µM; in the data active = protection mostly above about 24%, no sharp cut-off; inactive = mostly below about 26%
Large screens that a line does not name were inactive.

CCSc1nc2c(c(=O)[nH]1)C(c1ccncc1)C(C(=O)OC)=C(C)N2 (configuration not stated)	CYP2C19 inh 76, CYP2C9 inh 52
COc1cccc(CN2C(=O)c3ccccc3C2C(=O)NCC2CCCO2)c1 (configuration not stated)	none
O=S(=O)(Cc1ccc(Cl)cc1)N1CCN(Cc2ccccc2)CC1	none
CCOC(=O)c1cnc(SC)nc1Oc1cccc(NS(=O)(=O)c2ccc(C)cc2)c1	CYP2C9 inh 81
COc1ccccc1N(CC(=O)NC1CCCC1)C(=O)CCC(=O)Nc1cc(C)on1	CYP2C19 inh 63.2, CYP2C9 inh 65.2
COc1cccc(-c2csc3nnc(SCC(=O)c4ccc(NC(C)=O)cc4)n23)c1	none
Cc1ccc(S(=O)(=O)c2c(C(=O)c3ccccc3)cnc3cc4c(cc23)OCCO4)cc1	none (no result: CYP2C19 inh, CYP2C19 act, CYP2C9 inh, CYP2C9 activ)
CCOC(=O)C1=C(C)C(c2ccc(OC)cc2)NC(=S)N1 (configuration not stated)	CYP2C19 inh 59, CYP2C9 inh 82
O=C(CCNS(=O)(=O)c1cccc2nonc12)NC1CCCc2ccccc21 (configuration not stated)	CYP2C9 activ 2.4
CCCn1c2c(c(O)c(C(=O)Nc3ccccn3)c1=O)CCCC2	none (no result: Measles CPE)
CN=C1SC(CC(=O)Nc2ccccc2F)C(=O)N1C (configuration not stated)	none
O=C1Nc2ccccc2/C1=N/c1sc2c(c1C(=O)NCCc1ccccc1)CCCC2	none
O=C(c1cccs1)N(Cc1ccccn1)Cc1ccco1	CYP2C19 inh 54.2
O=C1C2C3c4ccccc4C(c4ccccc43)[C@@H]2c2nc3ccccc3n21 (some centres not stated)	none
COc1ccc(NC(=O)CSC2=C(C#N)C(c3ccco3)C3=C(CCCC3=O)N2)c(OC)c1 (configuration not stated)	CYP2C19 inh 92.7, CYP2C9 inh 85.1
Cc1ccc(NC(=O)CSc2nnc(CNC(=O)c3c(F)cccc3Cl)o2)cc1	CYP2C9 inh 73
CC1CCN(c2nc(-c3ccccc3)cc(C(F)(F)F)n2)CC1	none
Cc1onc(-c2ccccc2)c1C(=O)NCC1COc2ccccc2O1 (configuration not stated)	CYP2C19 inh 79
O=C(COC(=O)c1ccccc1C(=O)N1CCN(c2ccccc2)CC1)Nc1ccc(F)cc1	CYP2C19 inh 72.4, CYP2C9 inh 91.3
Cc1csc(NC(=O)C(Cc2ccccc2)n2cccc2)n1 (configuration not stated)	CYP2C9 inh 63
Clc1cccc2sc(N3CCN(c4ccccc4)CC3)nc12	none (no result: CYP2C19 inh, CYP2C19 act, CYP2C9 inh, CYP2C9 activ)
O=C(c1cc(F)c(F)cc1Cl)N1CCCCC1	none
Cc1nc2c(C(=O)NCc3ccc4c(c3)OCO4)c[nH]n2c(=O)c1Cl	CYP2C9 inh 77
COc1cc(S(=O)(=O)NCCN2CCOCC2)c(OC)cc1Cl	CYP2C19 inh 65
CC1=CC(c2ccccc2)=Nc2ccc(C)cc2N1	none (no result: CYP2C19 inh, CYP2C19 act, CYP2C9 inh, CYP2C9 activ)
O=C(Nc1ccccc1C(=O)NCc1ccco1)NC1CCCCC1	none
Cc1cccc(NC(=S)NNC(=O)c2csc(C)c2)c1	none (no result: CYP2C19 inh, CYP2C19 act, CYP2C9 inh, CYP2C9 activ)
COc1ccc2c(CC(=O)N3CCN(S(=O)(=O)c4cccs4)CC3)coc2c1	CYP2C19 inh 90
Cc1cccc(-n2c(SCc3cc(=O)n4ccsc4n3)nc3ccccc3c2=O)c1	none
O=C(Nc1ccccn1)c1ccc(=O)[nH]n1	none
NC(=S)N=Nc1c(O)[nH]c2cc(F)c(F)cc12	none (no result: CYP2C19 inh, CYP2C19 act, CYP2C9 inh, CYP2C9 activ)
COc1ccc(S(=O)(=O)NCc2ccccc2)cc1	CYP2C19 inh 97
Cc1cc(=O)[nH]c(SCC(=O)Nc2nc(-c3ccccc3)cs2)n1	CYP2C9 inh 60
Cc1c(C(=O)OCCOC(C)C)[nH]c2c1C(=O)CC(c1ccco1)C2 (configuration not stated)	CYP2C9 inh 75
N#C/C(C(N)=O)=c1/ccc2c(c1)N1C3=C(CCCC3)CC3CCCCC31N=2 (configuration not stated)	CYP2C19 inh 54.4, CYP2C9 inh 89.4
CCOC(=O)C1CCN(C(=O)CSCCSCC(=O)N2CCC(C(=O)OCC)CC2)CC1	CYP2C19 inh 73
NC(=O)c1c(NC(=O)CSc2nnc(Cc3ccccc3)n2Cc2ccco2)sc2c1CCC2	CYP2C9 inh 64
COc1cc(C2C=C(C34CC5CC(CC(C5)C3)C4)NC(=S)N2)cc(OC)c1OC (configuration not stated)	CYP2C9 inh 53.5
CN(C1CCCCC1)S(=O)(=O)c1ccc(-n2cnnn2)cc1	CYP2C19 inh 100
CC(NC(=O)CCC1COc2ccccc2O1)c1ccccc1 (configuration not stated)	CYP2C19 inh 51
C[C@H](NC(=O)OC(C)(C)C)c1nnc(SCC(=O)c2ccc(Cl)cc2)o1	none
Cc1oc(-c2ccccc2)cc1C(=O)Nc1ccccc1	none
CCOC(=O)c1c(C2CCN(C(=O)OCC)CC2)nc2ccccn12	CYP2C9 inh 72
Cc1ccc(CCNC(=O)C23CN(Cc4ccccc4)CC2C(c2cccc([N+](=O)[O-])c2)=NO3)cc1 (configuration not stated)	CYP2C19 inh 77, CYP2C9 inh 75
Cc1cccc(-n2c(CCn3nc(C)c([N+](=O)[O-])c3C)n[nH]c2=S)c1	none
O=C1CS/C(=C\S(=O)(=O)c2ccc(Cl)cc2)N1	CYP2C9 inh 57
CC(=O)C1=C(C)OC(N)=C(C#N)C1c1ccncc1 (configuration not stated)	none
COC(=O)c1ccc(CSc2nnc(C)s2)cc1	none
CCN1C(=O)c2cccc3c(S(=O)(=O)N(C(=O)c4cccnc4)c4ccc(OC)cc4)ccc1c23	none (no result: CYP2C19 inh, CYP2C19 act, CYP2C9 inh, CYP2C9 activ)
CCCN(CCC)C(=O)Cc1coc2ccc3ccccc3c12	CYP2C19 inh 64
Cc1ccc(S(=O)(=O)Nc2nsc(N)n2)cc1	none
N#Cc1nc(Cc2cccc3ccccc23)oc1NCCCn1ccnc1	CYP2C19 inh 98, CYP2C9 inh 97
COc1ccc(-c2nn(C)c(=O)c3ccccc23)cc1NC(=O)Cn1nc(-c2ccccc2)c2ccccc2c1=O	CYP2C9 inh 72
CC1CCN(S(=O)(=O)c2ccc(Br)s2)CC1	CYP2C19 inh 95
Cc1cc(C)nc(NS(=O)(=O)c2ccc(NC(=O)c3ccc(N4C(=O)CCC4=O)cc3)cc2)n1	none (no result: CYP2C19 inh, CYP2C19 act, CYP2C9 inh, CYP2C9 activ)
Cc1ccc2c(c1)c1c(n2CC(O)Cn2ccnc2C)C(=O)CCC1 (configuration not stated)	none (no result: CYP2C19 inh, CYP2C19 act, CYP2C9 inh, CYP2C9 activ)
COc1cccc2c(=O)n(CC(=O)NC3CCCCC3)ccc12	CYP2C9 activ 2.2
CCOC(=O)CSc1nnc(CNC(=O)c2ccccc2OC)n1-c1ccc(OC)cc1	none
CCOC(=O)C(=O)/C(=C\N(C)C)c1onc(-c2ccccc2)c1C(=O)OC	none
Cc1ccccc1-n1nc2c(c1NC(=O)c1c(-c3ccccc3Cl)noc1C)CSC2	CYP2C9 inh 50.0
COc1cccc(-c2nc(-c3ccccc3)no2)c1	none
O=c1[nH][nH]c(-c2ccccc2)c1C=Nc1ccc(Cl)cc1	none
CCN(CC(=O)Nc1c(C(=O)OC)[nH]c2ccc(C)cc12)c1ccc2c(c1)OCO2	CYP2C9 inh 62
CC(=O)N(C)C1=C(O)c2ccccc2C(=O)C1=O	Measles CPE 39
Brc1cccc(OCCOCCn2ccnc2)c1	CYP2C19 inh 100, CYP2C9 inh 99
Cn1c(Cn2nnc(-c3ccccc3)n2)nnc1SCc1ccccc1Cl	CYP2C9 inh 64.2
COc1ccc(Cn2nnnc2C(c2ccccc2)N2CCN(C3CCCC3)CC2)cc1 (configuration not stated)	CYP2C19 inh 78
O=C(N/N=C/c1ccc2c(c1)OCO2)c1cc(-c2ccc(F)cc2)nc2ccccc12	none (no result: CYP2C19 inh, CYP2C19 act, CYP2C9 inh, CYP2C9 activ)
CC(=NCc1cccnc1)C1=C(O)c2ccccc2C1=O	none
O=C(CSCc1ccc([N+](=O)[O-])cc1)Nc1ccc(S(=O)(=O)N2CCCCCC2)cc1	none (no result: CYP2C19 inh, CYP2C19 act, CYP2C9 inh, CYP2C9 activ)
Cc1ccc2[nH]c(=O)c(CN(Cc3cccs3)Cc3nnnn3Cc3ccccc3)cc2c1	CYP2C19 inh 93, CYP2C9 inh 60
